Screening results from PubChem.
USP1-UAF1 inh: Inhibitors of USP1/UAF1: Primary Screen; recombinant USP1/UAF1, Ub-Rhodamine cleavage fluorescence; 0.23% of 390,000 active; Potency, µM (top dose mostly 57.1 µM), without a hit: at the highest dose activity change, negative = inhibition, most hits filed as inhibitors; Ubiquitin carboxyl-terminal hydrolase 1 (Homo sapiens), O94782; AID 743255, 2014; note: % is set by controls: 0 for no effect and ±100 for the full control effect; nearly all actives have a fitted effect of over 60% in size
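In this screen, compounds sit with the deubiquitinase complex (1nM) for 15 min at room temperature before Ub-Rho is added at 150nM final. Fluorescence rise is then followed for 6 reads every 60 seconds.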
TSG101-PTAP inh: qHTS Assay for Iinhibitors of HIV-1 Budding by Blocking the Interaction of PTAP/TSG101; Fluorescence polarization, FITC-PTAP peptide / Tsg101 binding; Tumor susceptibility gene 101 protein (Homo sapiens), Q99816; Potency, µM (titrated, usually from 115 µM), without a hit: top-dose activity change, negative = inhibition, usual class: inhibitors; 340,000 tested, under 10 active; AID 493005, 2010; active = well fitted inhibition curve with a large enough effect in the main read-out, with a control signal flat, not every such curve was filed as active; inconclusive = small, poorly fitted or top-dose-only effect, or effect the other way, or a change in a side signal; inactive = no such curve, though single readings can be large or run the other way; note: % of control where 0% means no effect
Target sequence (Q99816 whole entry, looked up): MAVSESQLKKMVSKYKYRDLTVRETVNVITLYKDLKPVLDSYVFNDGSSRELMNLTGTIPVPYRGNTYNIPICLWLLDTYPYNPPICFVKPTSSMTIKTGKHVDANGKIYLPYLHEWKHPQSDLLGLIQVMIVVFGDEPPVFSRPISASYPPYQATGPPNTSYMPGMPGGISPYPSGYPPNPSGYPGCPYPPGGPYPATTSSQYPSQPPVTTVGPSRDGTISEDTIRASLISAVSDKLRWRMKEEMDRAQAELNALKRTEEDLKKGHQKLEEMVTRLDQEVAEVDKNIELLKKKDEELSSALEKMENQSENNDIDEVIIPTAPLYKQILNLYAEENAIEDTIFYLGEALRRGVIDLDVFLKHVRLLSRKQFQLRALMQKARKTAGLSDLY
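Fluorescence anisotropy tracks displacement of a FITC-tagged PTAP peptide (50 nM) from the Tsg101 binding domain (10 uM), following a 20 min room-temperature incubation at pH 7.5.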
KAT2A inh: qHTS Assay for Inhibitors of GCN5L2; GCN5L2 HAT assay, ThioGlo1 CoA-SH fluorescence; Potency, µM (series often up to 58.9 µM), inactives show at the top dose activity change, negative = inhibition, most hits filed as inhibitors; AID 504327, 2011; 0.21% of 390,000 active; note: % is set by controls: 0 for no effect and ±100 for the full control effect
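GCN5L2 (20nM final) in 50mM HEPES, 0.1mM EDTA pH 7.5, 0.01% Tween-20 was preincubated 15 min at room temperature with compound, then given ThioGlo1 (50uM), H3(1-25) peptide (75uM) and acetyl-CoA (70uM); CoA-thiol fluorescence (Ex340/Em540) was read at 0 and 20 min.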
PLK1 PBD inh: qHTS for Inhibitors of PLK1-PDB (polo-like kinase 1 - polo-box domain): Primary Screen; Serine/threonine-protein kinase PLK1 (Homo sapiens), P53350; Plk1 PBD binding of FITC phosphopeptide, fluorescence polarization; Potency, µM, without a hit: max response, negative = inhibition, hits mostly inhibitors; 2.8% of 360,000 active; AID 720504, 2013; note: series mostly up to about 57 µM; % is set by controls: 0 for no effect and ±100 for the full control effect; nearly all actives have a fitted effect of over 65% in size
VDR inhibitor: Inhibitors of the vitamin D receptor (VDR): qHTS | VDR-SRC2-3 peptide fluorescence polarization, 2 h | AID 504847, 2011 | Potency, µM, inactives show max response, negative = inhibition, hits mostly inhibitors | 0.93% of 400,000 active | Vitamin D3 receptor (Homo sapiens), P11473; note: % is set by controls: 0 for no effect and ±100 for the full control effect
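Reagent solutions, kept cold and dark, are dispensed first; compounds are then pinned in at 23 nl, plates briefly spun, and incubated 2 h at ambient temperature. Inhibition of VDR–SRC2-3 peptide binding is read by fluorescence polarization.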
Numbers without * were called inactive; ? = inconclusive; / = not tested or not shown; [ ] = remark or other dose. The list is not random: actives were taken first. Their share in the collection is about 3%. Unless noted, calls come from the whole dose curve; as a rule, active = well fitted curve in the direction sought with a large enough effect; inconclusive = small, poorly fitted or top-dose-only effect, or another doubt; inactive = no such curve, though single readings can be large; an effect the other way counts as inactive or inconclusive. Potency is the fitted concentration of half-maximal effect.

SMILES	USP1-UAF1 inh	TSG101-PTAP inh	KAT2A inh	PLK1 PBD inh	VDR inhibitor
CN1CCc2c(sc3c2C(=O)NC(c2ccccn2)N3)C1 (stereo unspecified)	32µM*	?	-8%	?	25µM*
CC(C)CCn1c(SCc2ccc(Cl)cc2)nc2c1c(=O)[nH]c(=O)n2C	-20%	-5%	3%	27µM*	?
Cc1c(C)c2c(c(C)c1O)CCC(C)(COc1ccc(CC3SC(=O)NC3=O)cc1)O2 (stereo unspecified)	/	/	?	/	-16%
COc1ccc(CCn2c(=S)[nH]c3ccc(N4CCOCC4)cc3c2=O)cc1OC	-7%	-1%	-4%	?	-17%
Cc1ccc(CNC(=O)Cn2cc(C(=O)c3ccc(Cl)cc3)c(=O)c3ccc(C)nc32)cc1	-8%	/	-4%	/	2%
O=C(COc1ncnc2ccccc12)N1CCN(S(=O)(=O)c2ccccc2)CC1	-4%	-6%	-4%	-5%	-20%
Cc1cc(C)c2cc(C#N)c(NCCCN)nc2c1	/	/	/	-7%	/
COCCN(C(=O)COC(=O)C(c1ccccc1)c1ccccc1)c1c(N)n(Cc2ccccc2)c(=O)[nH]c1=O	-11%	0%	-7%	5%	5%
COc1ccccc1Nc1ccc(Nc2ccccc2OC)nn1	-7%	0%	1%	-1%	-1%
CCN(C(=O)COC(=O)c1cc([N+](=O)[O-])ccc1N1CCCCC1)C1CCS(=O)(=O)C1 (stereo unspecified)	1%	1%	0%	-14%	-2%
CSc1ncccc1C(=O)Nc1ccc(OC(F)(F)F)cc1	-5%	0%	1%	34µM*	-8%
COC(=O)CSc1nc(C)cc(C)n1	-3%	-2%	1%	7.5µM*	?
O=S(=O)(NC(=S)c1ccccc1)c1ccc(Cl)cc1	-27%	-1%	-2%	15µM*	-10%
Cc1ccc(NC(=O)C(Cc2c[nH]c3ccccc23)NC(=O)OCC(C)C)cc1 (stereo unspecified)	-20%	/	-6%	/	-15%
CCCn1nc2cc(C(=O)NC3CCCc4ccccc43)ccc2c1OCC (stereo unspecified)	11%	1%	10µM*	-6%	-9%
Nc1nc2c(ncn2[C@@H]2O[C@H](CNC(=O)[C@H](N)Cc3cncn3COCc3ccccc3)[C@@H](O)[C@H]2O)c(=O)[nH]1	/	/	/	3%	/
Cc1cc(NC(=O)CSc2nnc(C3COc4ccccc4O3)o2)no1 (stereo unspecified)	-19%	-7%	-1%	-26%	2%
Cc1cnc(CNc2ccnc(-c3ccoc3)n2)cn1	/	/	-8%	/	?
CCn1c(N)nc2c1c(=O)n(C)c(=O)n2C	-27%	-3%	-11%	-23%	0%
Cc1ccc(OCc2cc(C(=O)N3CCCC(C)C3)no2)cn1 (stereo unspecified)	?	/	/	-13%	/
COc1cc(OC)c(N(C)C(=O)CCNC(=O)Cn2cnc3ccccc3c2=O)cc1Cl	-7%	-2%	0%	2%	11%
CS(=O)(=O)ON=C1CCN(S(=O)(=O)c2ccccc2)CC1	-16%	-1%	-6%	3%	8%
Nc1sc(Cc2ccccc2)cc1C(=O)NC1CCCCC1	/	/	/	27µM*	/
N#C/C(=C/c1ccc(Sc2nc3ccccc3[nH]2)o1)c1cccc(F)c1	0%	-3%	-3%	-6%	11%
CN1CCN(C(=O)c2cc(Cl)cc(Cl)c2NC(=O)c2ccco2)CC1	-14%	-3%	-1%	27µM*	-28%
Cc1nnc(SCC2=C(C(=O)O)N3C(=O)C(NC(=O)COc4ccc(F)cc4)C3SC2)s1 (stereo unspecified)	-20%	-2%	-7%	?	79µM*
CSCC[C@H](NC=O)C(=O)N[C@@H](CC(C)C)C(=O)N[C@@H](Cc1ccccc1)C(=O)O	/	/	-2%	/	/
COc1ccc(S(=O)(=O)N2CCCC2C(=O)Nc2nnc(-c3cccnc3)s2)cc1 (stereo unspecified)	?	-10%	-14%	27µM*	?
Cc1cc(S(=O)(=O)N2CCOCC2)ccc1F	-14%	-3%	-5%	30µM*	-21%
